From paper PMC5540273 (PLoS ONE, 2017)

What was measured:
Conditions in all cases: concentration: 1 μM, replicates: in singlicate; n = 1
QSK = test system: QSK
RAF1 = test system: RAF1
RET = test system: RET
RIOK1 = test system: RIOK1
RIOK2 = test system: RIOK2
RIOK3 = test system: RIOK3
RIPK1 = test system: RIPK1
RIPK2 = test system: RIPK2
RIPK4 = test system: RIPK4
RIPK5 = test system: RIPK5
ROCK1 = test system: ROCK1
ROCK2 = test system: ROCK2
ROS1 = test system: ROS1
[1] = test system: RPS6KA4(Kin.Dom.1-N-terminal)
[2] = test system: RPS6KA4(Kin.Dom.2-C-terminal)
[3] = test system: RPS6KA5(Kin.Dom.1-N-terminal)
[4] = test system: RPS6KA5(Kin.Dom.2-C-terminal)
[5] = test system: T1, RSK1(Kin.Dom.1-N-terminal)
T1 construct: gene RPS6KA1

[6] = test system: T2, RSK1(Kin.Dom.2-C-terminal)
T2 construct: gene RPS6KA1

[7] = test system: T3, RSK2(Kin.Dom.1-N-terminal)
T3 construct: gene RPS6KA3
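Note: KINOMEscan kinase panel screen.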

Structure (SMILES) | %Inh (QSK) [%] | %Inh (RAF1) [%] | %Inh (RET) [%] | %Inh (RIOK1) [%] | %Inh (RIOK2) [%] | %Inh (RIOK3) [%] | %Inh (RIPK1) [%] | %Inh (RIPK2) [%] | %Inh (RIPK4) [%] | %Inh (RIPK5) [%] | %Inh (ROCK1) [%] | %Inh (ROCK2) [%] | %Inh (ROS1) [%] | %Inh [1] [%] | %Inh [2] [%] | %Inh [3] [%] | %Inh [4] [%] | %Inh [5] [%] | %Inh [6] [%] | %Inh [7] [%]
Cl.NC(=O)c1cccc(Nc2nccc(Nc3ccc(Oc4cccc(Cl)c4)c(Cl)c3)n2)c1 [GW659008] | 9 | 0 | 3 | 37 | 21 | 23 | 27 | 95.8 | 72 | 0 | 0 | 0 | 0 | 0 | 0 | 5 | 11 | 0 | 0 | 8
COc1ccc2nc(-c3cccc(C)n3)nc(Nc3ccncc3)c2c1 [GSK204919] | 0 | 6 | 18 | 24 | 0 | 16 | 0 | 33 | 5 | 0 | 13 | 5 | 4 | 12 | 0 | 25 | 0 | 2 | 7 | 0
COC(=O)c1c(-c2ccccc2)c2cc(OC)ccc2c(=O)n1Cc1ccccc1 | 23 | 85 | 17 | 0 | 0 | 0 | 0 | 0 | 4 | 24 | 0 | 0 | 0 | 0 | 4 | 15 | 0 | 11 | 18 | 0
CCn1c(-c2ccccn2)nc2cnccc21 [SB-736398] | 0 | 18 | 24 | 4 | 0 | 0 | 0 | 0 | 15 | 0 | 14 | 30 | 0 | 13 | 0 | 15 | 0 | 65 | 0 | 15
Cl.Oc1ccc(-c2nc(-c3ccccc3)[nH]c2-c2ccncc2)cc1 [SB-428218] | 0 | 61 | 26 | 0 | 0 | 0 | 0 | 22 | 14 | 0 | 70 | 61 | 0 | 0 | 0 | 0 | 11 | 30 | 0 | 6
